# Most compounds without a hit are left out; they make up all but 19% or so of the library.
# BCR signal inh: inhibitors of chronic active B-cell receptor signaling | ABC-DLBCL IkBa-CBG/CBR reporter, luminescence ratio, 4 h | Potency, µM (series often up to 46.1 µM), for inactives: top-dose activity change, negative = inhibition, hits mostly inhibitors | actives 0.05% (n = 340,000) | AID 493014; active = well fitted inhibition curve with a large enough effect in the signal ratio, with a control signal flat, not every such curve was filed as active; inconclusive = small, poorly fitted or top-dose-only effect, or effect the other way, or a change in a side signal; the % refers to the signal ratio;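 note: potency is the fitted concentration of half-maximal effect; plate controls were basal doxycycline-induced cells for no effect and cells given 10 µM MG132 for full effect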
#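 Doxycycline induced both beetle luciferases in TMD8 lymphoma cells; IKK-driven degradation limits the IkappaBalpha-fused green signal, while red luminescence normalises for cell number and nonspecific effects. Compounds tested up to 46 uM, 4 hrs.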
# SW480 rereplic: induces DNA re-replication in SW480 colon adenocarcinoma cells; SW480 DNA re-replication, Hoechst DNA content imaging, 48 h; actives 1.8% (n = 340,000); Potency, µM (doses to about 46.1 µM), for inactives: at the highest dose re-replication activation, hits mostly activators; note: potency is the fitted concentration of half-maximal effect; % of control where 0% means no effect; nearly all actives have a fitted effect of over 55% in size
#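 Quantitative HTS format with DMSO vehicle controls; 48 hr drug incubation at 37 C, then 40 min Hoechst staining and scanning imager measurement at 405 nm excitation.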
# IL-1B inflam inh: blocks inflammasome-driven IL-1 beta release | THP-1 LPS/ATP IL-1B secretion, AlphaLISA, 16 h; hits give low values | activity change, % at 57.5 µM | actives 4.7% (n = 360,000); in the data active = activity change below about -50%; inconclusive = mostly about -30% to -49%; note: % is set by controls: 0 for no effect and ±100 for the full control effect
#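 Secreted IL-1B measured by AlphaLISA bead assay after 16 h compound exposure of THP-1 cells; compounds (final up to 57.5 uM) added 1 h before LPS (250 ng/mL) and ATP (1.25 mM) stimulation; lower signal means less secretion.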
# TDP1 cell CPT: growth inhibition of DT40 Tdp1-/-;hTDP1 cells with camptothecin (screen for TDP1 inhibitors) | Potency, µM (titrated, usually from 46.2 µM), without a hit: at the highest dose activity change, negative = growth inhibition, actives largely listed as inhibitors | chicken DT40 Tdp1-/-;hTDP1 cells + 20 nM CPT, ATP luminescence, 48 h | actives 12% (n = 420,000); note: potency is the fitted concentration of half-maximal effect; % is set by controls: 0 for no effect and ±100 for the full control effect; nearly all actives have a fitted effect of over 55% in size
#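 Chicken DT40 Tdp1-/- cells stably complemented with human TDP1 were seeded at 400 cells/well in medium containing 20 nM camptothecin, exposed to pin-transferred compounds, and grown at 37 °C for at least 48 hr. Viability was read as ATP luminescence.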
# TDP1 cell noCPT: qHTS for Inhibitors of human tyrosyl-DNA phosphodiesterase 1 (TDP1): qHTS in cells in absence of CPT; DT40 Tdp1-/- hTDP1 cells, no CPT, ATP luminescence, 48 h; Potency, µM (highest dose often 46.2 µM), without a hit: at the highest dose activity change, negative = growth inhibition, most hits filed as inhibitors; actives 15% (n = 420,000); note: potency is the fitted concentration of half-maximal effect; % is set by controls: 0 for no effect and ±100 for the full control effect; nearly all actives have a fitted effect of over 55% in size
#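 Cells were dispensed at 400 per well, compounds added by pin tool, plates incubated ≥48 hr at 37 °C, then CellTiter-Glo added for 30 min at room temperature before luminescence reading. Line: DT40 Tdp1-/- complemented with hTDP1; camptothecin omitted.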
# MCF10A rereplic: inducers of DNA re-replication in MCF 10A breast cells. actives 2.9% (n = 350,000). MCF 10A DNA re-replication, Hoechst nuclear intensity, 48 h. Potency, µM (doses to about 46.1 µM), for the others: top-dose activity, positive = re-replication, actives largely listed as activators. AID 624296; note: potency is the fitted concentration of half-maximal effect; % of control where 0% means no effect; nearly all actives have a fitted effect of over 50% in size
# Numbers without * were called inactive; i = inactive; ? = inconclusive; / = no result shown; [ ] = dose if it differs, or a comment. Unless noted, calls come from the whole dose curve; as a rule, active = well fitted curve in the direction sought with a large enough effect; inconclusive = small, poorly fitted or top-dose-only effect, or another doubt; inactive = no such curve, though single readings can be large; an effect the other way counts as inactive or inconclusive.
SMILES,BCR signal inh,SW480 rereplic,IL-1B inflam inh,TDP1 cell CPT,TDP1 cell noCPT,MCF10A rereplic
CCN(C(=O)COC(=O)c1cccs1)c1c(N)n(Cc2ccccc2)c(=O)[nH]c1=O,-2%,-2%,4,23%,12%,2%
Cc1ccccc1OCc1occc1C(=O)Nc1cccc(-n2cnnn2)c1,2%,-3%,11,23µM*,18µM*,-6%
CC(OC(=O)c1cccc(N(C)C)c1)C(=O)N1CCc2ccccc2C1 (centres undefined),-4%,-1%,5,-14%,?,12%
COc1ccc(CC(NC(C)=O)C(=O)NC2CCN(C(=O)C3CCCCC3)CC2)cc1OC (centres undefined),0%,3%,24,-11%,-1%,0%
CCSc1nnc(SCC(=O)NC2CCCCC2)s1,?,11%,-1,-12%,5%,-5%
CCOC(=O)C1CCN(C(=O)CCC2CCCC2)CC1,4%,1%,-5,1%,-3%,12%
CCCCN(CC)Cc1ccc(CNC(=S)Nc2ccc(C)cc2Cl)o1,7%,?,-62*,16µM*,18µM*,-1%
CCOC(=O)C(c1ccccc1)C(Nc1ccc(F)cc1)c1ccccn1 (centres undefined),8%,-14%,15,?,18µM*,1%
NC(=O)c1ccsc1NC(=O)c1ccc(N2CCCC2=O)cc1,?,-13%,-56*,?,?,-2%
CNC(=O)c1c(NC(=O)Cc2coc3ccc(OC)cc23)sc2c1CCCC2,/,/,/,16µM*,21µM*,/
COc1ccc2c(c1OC)C(C1c3c(cc4c(c3OC)OCO4)CCN1C)OC2=O (centres undefined),0%,?,22,?,?,?
CC(NC(=S)Nc1ccc(S(=O)(=O)N2CCOCC2)cc1)C1CC2CCC1C2 (centres undefined),?,5%,0,?,29µM*,?
O=C(NCc1cn(-c2ccccc2)nc1-c1ccc(F)cc1)c1cccc([N+](=O)[O-])c1,-2%,?,-75*,?,?,3%
O=C(Nc1ccccc1C(=O)O)c1ccc(NC(=O)C2CC2)cc1,-2%,-4%,6,?,-10%,2%
Cc1cccn2c(=O)c(/C=C(\C#N)C(=O)NCc3ccccc3)c(N3CCC(C(N)=O)CC3)nc12,1%,?,-12,15%,-27%,0%
Cc1cc(C)cc(-n2ccnc2SCC(=O)Nc2ccc(C)cc2C)c1,/,/,/,16µM*,21µM*,/
Brc1ccc2c(c1)C(c1cccnc1)=NNC(c1cccs1)=N2,-11%,16%,-9,?,?,25%
COc1ccc(C(=O)CCNc2ccc3c(c2)OCCO3)cc1,-2%,?,-53*,15µM*,13µM*,23µM*
c1ccc(-c2nc3ccccc3[nH]2)nc1,?,21%,-9,?,16µM*,-23%
O=C(C1=C[C@@H](c2coc3ccccc3c2=O)C[C@@H](OCc2ccc(CO)cc2)O1)N1CCN(Cc2ccc3c(c2)OCO3)CC1,?,-4%,?,21µM*,15µM*,-4%
COc1cccc(/C=C/C(=O)c2ccc(NS(=O)(=O)c3ccc(C)cc3)cc2)c1,?,?,-99*,18µM*,21µM*,5.8µM*
CCN(CC)c1ccc2cc(S(=O)(=O)c3ccc(Cl)cc3)c(=O)oc2c1,0%,18µM*,17,?,?,?
CN(C)C(CNC(=O)c1cc(S(=O)(=O)N(C)Cc2ccccc2)ccc1Cl)c1ccco1 (centres undefined),-1%,2%,-7,12µM*,12µM*,?
Cc1cc(C)c2[nH]c(O)c(N=NC3=NC(=O)CS3)c2c1,-1%,-20%,-7,-13%,?,0%
O=C(/C=C/[C@H]1O[C@@H](n2ccc(=O)[nH]c2=O)[C@H](O)[C@@H]1O)NCC1CCCO1 (some centres undefined),/,/,9,-5%,1%,/
SMILES,BCR signal inh,SW480 rereplic,IL-1B inflam inh,TDP1 cell CPT,TDP1 cell noCPT,MCF10A rereplic
O=C(Cc1ccccc1)NCC(=O)N1CCC1,8%,-15%,21,23%,-3%,-2%
Cc1cnc(SCc2ccc(Cl)cc2Cl)[nH]c1=O,?,0%,3,?,21µM*,9%
Cc1ccc(CNC(=O)C2CCCN(c3nnc(-n4c(C)ccc4C)s3)C2)cc1 (centres undefined),/,/,/,?,18µM*,/
CCN(C(=O)c1ccco1)c1nc(CC(=O)Nc2ccc(Cl)cc2)cs1,3%,12µM*,-10,?,16µM*,12µM*
COc1ccc(Cl)cc1NC(=O)CN(C)C(=O)CCC(=O)c1cc(C)sc1C,-5%,3%,-53*,?,-46%,8%
COCCNC(=O)C1CCC(CNS(=O)(=O)c2ccccc2)CC1 (centres undefined),3%,-4%,-1,3%,-18%,-1%
Cc1ccc(C2CC(c3ccccc3)=NN2C(=S)Nc2ccccc2)o1 (centres undefined),?,12µM*,-9,3.3µM*,5.8µM*,5.2µM*
COc1ccc(CC(=O)Nc2ccc(/C(C)=N\NC(=O)c3ccc(Br)o3)cc2)cc1,-4%,-11%,i,1%,-13%,?
C#CCOCCOCCOCCNc1nc(N2CCOCC2)nc(N2CCN(C(=O)CCCCCCCCCCNC(=O)[C@@H](CCSC)n3cc(CCO)nn3)CC2)n1,3%,1%,?,?,?,19%
Nc1ncnc2c1ncn2[C@H]1CC[C@@H](CO)O1,?,-12%,-3,1.6µM*,2.9µM*,?
CC(C)Oc1ccc(CNC(=O)c2ccc3nc(Cc4ccccc4)oc3c2)cc1,/,/,/,?,-28%,/
COC(=O)C1=C(C)N(Cc2ccccc2)C(=NCc2cccc(C(F)(F)F)c2)N[C@H]1c1cccc(C(F)(F)F)c1,0%,28%[9.22 µM],-101*,3.3µM*,3.7µM*,3.7µM*
Cc1cc(O)c(C=O)c2c1C(=O)Oc1c(COC(=O)/C=C/C(=O)O)c(O)c(C(=O)O)c(C)c1O2,/,/,/,-5%,-16%,/
CCCC[C@@H]1CCCO[C@@](C(=O)NCc2ccccn2)(C(F)(F)F)C1,/,-11%,2,18µM*,?,?
O=C1NC(Cc2ccc(O)cc2)c2nc3ccc(Br)cc3c(=O)n2-c2ncccc21 (centres undefined),/,/,21,-14%,?,/
CCOc1ccccc1NC(=O)C(=O)CC(=O)c1ccc(OC)cc1,3%,27%,28,?,21µM*,9%
COc1ccc(-c2csc3ncnc(N4CCN(c5ccccc5Cl)CC4)c23)cc1,0%,?,-4,?,?,18µM*
O=C(NCc1ccc(F)cc1)c1ccc(N2CCOCC2)c([N+](=O)[O-])c1,?,-2%,?,-6%,-6%,0%
CCOC(=O)C(Sc1nnc2c3ccccc3n(CC)c2n1)C(=O)OCC,-10%,5%,2,-17%,?,6%

# Compound activity from PubChem BioAssay.
